For this assay, the system named is Tyrosine-protein kinase ABL1 (Homo sapiens), P00519 [T315I]. Conditions: at 0.1 µM.
As to `O=C(Nc1ccc(Oc2ccc3[nH]c(NC(=O)c4ccccc4)nc3c2)cc1)Nc1cc(C(F)(F)F)ccc1F`, the inhibition was 36.6%.
`CCS(=O)(=O)c1ccc(OC)c(Nc2ncc(-c3cccc(-c4ccccc4F)c3)o2)c1`: the inhibition amounted to 1.82%.
As for `C[C@@H](Oc1cc(-n2cnc3ccc(OCC4CCN(C)CC4)cc32)sc1C(N)=O)c1ccccc1Cl`, the inhibition was -2.27%.
For the compound `Clc1ccc(CNc2nccc(-c3cnn4ncccc34)n2)cc1`, the inhibition was 0.52%.
`COc1ccc(C2=C(N3CCc4ccccc43)C(=O)NC2=O)cc1`: the inhibition came to 3.54%.
Consider `CCN(CC)Cc1ccc(Nc2nccc(-c3cnn4ncccc34)n2)cc1`, for which the inhibition is 7.91%.
Turning to `COc1cc2ncn(-c3cc(OCc4ccccc4C(F)(F)F)c(C(C)=O)s3)c2cc1OC`, the inhibition worked out at 1.88%.
As for `Fc1ccc(-c2nc3n(c2-c2ccncc2)CCS3)cc1`, the figure is 1.83%; as for `COc1cccc(/C=N/Nc2ncnc3c2cnn3-c2cccc(OC)c2)c1`, 3.28%; as for `CS(=O)(=O)CCNCc1ccc(-c2ccc3ncnc(Nc4ccc(OCc5ccccc5)c(Br)c4)c3c2)o1`, 1.53%.
The figure for `COc1cc(N2CCN(C(C)C)CC2)ccc1Nc1nc(Nc2ccc(F)cc2C(=O)NC[C@@H](O)CO)c2cc[nH]c2n1` is 2.48%; for `CN(C)c1ccc2c(c1)/C(=C/Nc1ccc(S(N)(=O)=O)cc1)C(=O)N2` it is 3.12%.
`CN(C)CCCNc1nccc(-c2c(-c3ccc(F)cc3)nn3cc(C(F)(F)F)ccc23)n1`: the inhibition was 1.28%.
As for `Nc1nccc(-c2c(-c3ccc(F)cc3)ncn2C2CCC(O)CC2)n1` (centres undefined), the inhibition is 6.26%.
Regarding `COc1cc2ncn(-c3cc(OCCc4ccccc4)c(C(N)=O)s3)c2cc1OC`, the inhibition came out at 1.49%.
In the case of `CNC(=O)c1cncc(/C=C/c2c(C)cccc2C)c1`, the inhibition worked out at 1.83%.
As for `NCc1ccc(-n2c(-c3nonc3N)nc3cnccc32)cc1`, the figure is 2.95%; as for `Fc1ccc(-c2ncn(C3CCNCC3)c2-c2ccnc(Oc3ccc4c(c3)OCO4)n2)cc1`, 3.51%; as for `C#Cc1cccc(Nc2ncnc3ccc(OCCCCNCCS(C)(=O)=O)cc23)c1`, 3.9%.
Regarding `NS(=O)(=O)c1ccc(N/N=C2\C(=O)Nc3ccc(-c4cnco4)cc32)cc1`, the inhibition is 0.71%.
The figure for `O=C(NCC1CC1)c1ccc(-c2cccc(C(=O)NC3CC3)c2)cc1` is 2.52%.
In the case of `CCS(=O)(=O)c1ccc(OC)c(Nc2ncc(-c3ccccc3Cl)o2)c1`, the inhibition worked out at 3.23%.
Turning to `COc1ccc(-c2ccc3c(NC(=O)C4CC4)n[nH]c3n2)cc1`, the inhibition was determined as 2.42%.
Regarding `NC(=O)c1cc(-c2ccncc2)cc(-c2ccccc2)c1N`, the inhibition amounted to 4.26%.
Regarding `Fc1ccc(-c2c(-c3ccncc3)nc3n2CCS3)cc1`, the inhibition was 0.05%.
For `COc1ccc2cc(-c3c(-c4ccncc4)nc(-c4ccc(S(C)(=O)=O)cc4C)n3C)ccc2c1`, the inhibition was 8.12%.
Regarding `Fc1ccc(-c2ncn(C3CCNCC3)c2-c2ccnc(Oc3ccc(Oc4ccccc4)cc3)n2)cc1`, the inhibition turned out to be 0.61%.
`COc1cc(Nc2ncc3c(C)nc(-c4cccc(C(F)(F)F)c4)n3n2)cc(OC)c1OC`: the inhibition came out at 3.13%.
`CN(c1ccc(NC(=O)Nc2c(Cl)cccc2Cl)cc1)c1ccnc(Nc2cccc(CS(C)(=O)=O)c2)n1`: the inhibition was 41.6%.
The figure for `COc1cc2ncn(-c3cc(OCc4cccs4)c(C(N)=O)s3)c2cc1OC` is 12.2%.
As for `NC(=O)Cc1ccccc1Oc1nccc(-c2c(-c3ccc(F)cc3)ncn2C2CCNCC2)n1`, the figure is 1.47%.
Turning to `C/C(Nc1ccc(S(N)(=O)=O)cc1)=C1/C(=O)Nc2ccccc21`, the inhibition came to 1.39%.
As to `Fc1ccc(-c2ncn(CCCN3CCOCC3)c2-c2ccncc2)cc1`, the inhibition was -1.3%.
Consider `FC(F)(F)c1cccc(Nc2nccc(-c3cnn4nc(-c5ccccc5)ccc34)n2)c1`, for which the inhibition was -0.65%.
